# Laboratory results as given in publication PMC11062922 (Nature Chemical Biology, 2023).
# Where two headings read alike, the source gives them in different places.
# How the values were obtained:
# Set-up in all cases: species or system human, MV4-11 + K-562 + COLO205 + SK-N-BE2 + OVCAR-8
# [1] = test system: HSP90B1; settings: read-out: apparent Kd, n = 1
# [2] = test system: PKN3; settings: read-out: apparent Kd; compound concentrations:100 nM and 1000 nM (sheet 'Samples'); n = 1
# [3] = test system: PRKX; settings: read-out: apparent Kd; compound concentrations:100 nM and 1000 nM (sheet 'Samples'); n = 1
# [4] = test system: ROCK2; settings: read-out: apparent Kd; compound concentrations:100 nM and 1000 nM (sheet 'Samples'); n = 1
# [5] = test system: GSK3A; settings: read-out: apparent Kd, n = 1
# [6] = test system: GSK3B; settings: read-out: apparent Kd, compound concentrations: 100 nM and 1000 nM (sheet 'Samples'), n = 1
# [7] = test system: PRKCA; settings: read-out: apparent Kd, compound concentrations: 100 nM and 1000 nM (sheet 'Samples'), n = 1
# [8] = test system: PRKCB; settings: read-out: apparent Kd, compound concentrations: 100 nM and 1000 nM (sheet 'Samples'), n = 1
# [9] = test system: PRKCD; settings: read-out: apparent Kd, compound concentrations: 100 nM and 1000 nM (sheet 'Samples'), n = 1
# [10] = test system: PRKCQ; settings: read-out: apparent Kd, compound concentrations: 100 nM and 1000 nM (sheet 'Samples'), n = 1
# [11] = test system: RPS6KA6; settings: read-out: apparent Kd, compound concentrations: 100 nM and 1000 nM (sheet 'Samples'), n = 1
# [12] = test system: MAPKAPK2; settings: read-out: apparent Kd; compound concentrations:100 nM and 1000 nM (sheet 'Samples'); n = 1
# [13] = test system: MDN1; settings: read-out: apparent Kd; compound concentrations:100 nM and 1000 nM (sheet 'Samples'); n = 1
# [14] = test system: MYLK3; settings: read-out: apparent Kd; compound concentrations:100 nM and 1000 nM (sheet 'Samples'); n = 1
# [15] = test system: NQO2; settings: read-out: apparent Kd; compound concentrations:100 nM and 1000 nM (sheet 'Samples'); n = 1
# [16] = test system: SMC4; settings: read-out: apparent Kd; compound concentrations:100 nM and 1000 nM (sheet 'Samples'); n = 1
# [17] = test system: HSPE1; settings: read-out: apparent Kd; compound concentrations: 100 nM and 1000 nM (sheet 'Samples'), CATDS: 0.26304172030338102; n = 1
# [18] = test system: PGK1; settings: read-out: apparent Kd; compound concentrations: 100 nM and 1000 nM (sheet 'Samples'), CATDS: 0.76516694172770505; n = 1
# [19] = test system: PKM; settings: read-out: apparent Kd; compound concentrations: 100 nM and 1000 nM (sheet 'Samples'), CATDS: 0.19798813046119201; n = 1
# [20] = test system: RAN; settings: read-out: apparent Kd; compound concentrations: 100 nM and 1000 nM (sheet 'Samples'), CATDS: 0.17121500690258801; n = 1
# [21] = test system: PRKCI; settings: read-out: apparent Kd; compound concentrations: 100 nM and 1000 nM (sheet 'Samples'), CATDS: 6.3639374568516094E-2; n = 1
# [22] = test system: RPS6KB1; settings: read-out: apparent Kd; compound concentrations: 100 nM and 1000 nM (sheet 'Samples'), CATDS: 7.7658945876463797E-2; n = 1
# [23] = test system: PIK3C3; settings: read-out: apparent Kd; compound concentrations: 100 nM and 1000 nM (sheet 'Samples'), CATDS: 0.26990158235455203; n = 1
# [24] = test system: PIK3CB; settings: read-out: apparent Kd; compound concentrations: 100 nM and 1000 nM (sheet 'Samples'), CATDS: 0.57413084763850397; n = 1
# [25] = test system: IARS; settings: read-out: apparent Kd; compound concentrations: 100 nM and 1000 nM (sheet 'Samples'), CATDS: 1; n = 1
# [26] = compound concentrations:100 nM and 1000 nM (sheet 'Samples')
smiles,measurement,setting,value
COc1cc(C2=NC(c3ccc(Cl)cc3F)C(C(=O)Nc3ccc4[nH]ncc4c3)=C(C)N2)ccn1.O=C(O)C(F)(F)F (stereo not shown) [GSK534911A],potency estimated from few doses,[1]; [26],1110 nM
same,potency estimated from few doses,[2],1830 nM
same,potency estimated from few doses,[3],1320 nM
same,potency estimated from few doses,[4],220 nM
Cn1cc(C2=C(c3cn(CCCCCN)c4ccccc34)C(=O)NC2=O)c2ccccc21 [RO0317843-000],potency estimated from few doses,"[5]; compound concentrations: 100 nM and 1000 nM (sheet 'Samples'), CATDS: 0.120915323717963",500 nM
same,potency estimated from few doses,[6]; CATDS: 0.12552661641342699,455 nM
same,potency estimated from few doses,[7]; CATDS: 0.213712947404604,159 nM
same,potency estimated from few doses,[8]; CATDS: 0.109320974178185,666 nM
same,potency estimated from few doses,[9]; CATDS: 0.13254198888423899,398 nM
same,potency estimated from few doses,[10]; CATDS: 0.26439518938370499,114 nM
same,potency estimated from few doses,[11]; CATDS: 0.131410075991204,407 nM
Cn1cc(C2=C(c3cccc(OC[C@H](O)CO)c3)C(=O)NC2=O)c2ccccc21 [RO3206173-000],potency estimated from few doses,"[5]; compound concentrations: 100 nM and 1000 nM (sheet 'Samples'), CATDS: 0.54568324377959498",6.06 nM
same,potency estimated from few doses,[6]; CATDS: 0.46137484559858299,8.49 nM
Cc1nnc(-c2ccc3occ(-c4ccc(S(C)=O)cc4)c3c2)[nH]1 (stereo not shown) [TPKI-85],potency estimated from few doses,[5]; [26],339 nM
same,potency estimated from few doses,[6]; CATDS: 0.41063798470662799,861 nM
Cn1cc(C2=C(c3c4n(c5ccccc35)CCN(C(N)=S)C4)C(=O)NC2=O)c2ccccc21 [RO0319377-000],potency estimated from few doses,[5]; [26],427 nM
same,potency estimated from few doses,[6]; CATDS: 0.32462654335000002,259 nM
same,potency estimated from few doses,[12],1830 nM
same,potency estimated from few doses,[13],1470 nM
same,potency estimated from few doses,[14],1640 nM
same,potency estimated from few doses,[15],1550 nM
same,potency estimated from few doses,[16],2130 nM
Cn1cc(C2=C(c3cn(C)c4ccccc34)C(=O)NC2=O)c2ccccc21 [RO0317208-000],potency estimated from few doses,[17],475 nM
same,potency estimated from few doses,[18],47 nM
same,potency estimated from few doses,[19],1120 nM
same,potency estimated from few doses,[20],1970 nM
Cl.Cn1cc(C2=C(c3c4n(c5ccccc35)CCC(CN)C4)C(=O)NC2=O)c2ccccc21 (stereo not shown) [RO0318425-001],potency estimated from few doses,"[5]; compound concentrations: 100 nM and 1000 nM (sheet 'Samples'), CATDS: 7.9505519232768704E-2",383 nM
same,potency estimated from few doses,[6]; CATDS: 0.10826194795631,122 nM
same,potency estimated from few doses,[7]; CATDS: 0.4123063070702,8.81 nM
same,potency estimated from few doses,[8]; CATDS: 0.195628585726322,30 nM
same,potency estimated from few doses,[9]; CATDS: 0.18341156503501599,34.1 nM
same,potency estimated from few doses,[21],1630 nM
same,potency estimated from few doses,[10]; CATDS: 0.13479681678754199,67.5 nM
same,potency estimated from few doses,[11]; CATDS: 9.8162959720225998E-2,167 nM
same,potency estimated from few doses,[22],429 nM
O=c1cc(N2CCOCC2)nc2n(Cc3cccc(Cl)c3Cl)c3ccccc3n12 [GSK2299009A],potency estimated from few doses,"[1]; compound concentrations: 100 nM and 1000 nM (sheet 'Samples'), CATDS: 0.28143783483282298",1040 nM
same,potency estimated from few doses,[23],1170 nM
same,potency estimated from few doses,[24],251 nM
C[C@@H]1CCCCN1c1cc(-c2ccc3c(N)n[nH]c3c2)nc(N)n1 [GSK2258759A],potency estimated from few doses,[1]; [26],968 nM
Cc1ccc(-c2nc(Nc3ccncc3)c3ccccc3n2)s1 [GSK189015A],potency estimated from few doses,[25],1440 nM
